# Records with an inconclusive call do not appear. Entries that show only a call come without a potency. Calls of active or inactive are those of the source. Calls follow the shape of the dose curve; as a rule, active = well fitted activation curve with a large enough effect; inconclusive = small, poorly fitted or top-dose-only effect; inactive = no such curve, though single readings can be large or run the other way.
# Test: qHTS Assay for Identifying a Potential Treatment of Ataxia-Telangiectasia: Secondary assay (no NCS) hit validation;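 also: phosphorylated KAP1 signal as a proxy for ATM-like kinase activity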
# Conditions: A-T patient fibroblasts, AlphaLISA, no DNA damage added, 90 min; series mostly up to 76.9 µM
# Method in brief: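 hTERT-immortalized A-T patient fibroblasts (F2112), 500 cells/well, exposed to compounds at up to 76.7 uM final without NCS at 37C. KAP-1 phosphorylation measured by AlphaLISA after lysis and 6 h detection at 25C.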
# Potency is read from the fitted curve at half-maximal effect.
row,Compound,Potency
1,CCCCn1c2c(c(=N)c3ccccc31)CCC2,inactive
2,O=C(O)CCC(=O)NN1C(=O)c2ccccc2NC1c1ccco1 (stereo not given),inactive
3,CCn1nc(C)c(CNC(=O)c2cc(COc3ccc(F)cc3Cl)on2)c1C,inactive
4,COc1ccc(CNC(=O)CN2C(=O)CSc3ccc(S(=O)(=O)N4CCOCC4)cc32)c(OC)c1,inactive
5,COc1cc(/C=C2\SC(=S)N(C(C(=O)O)c3ccccc3)C2=O)ccc1O (stereo not given),inactive
6,COC(=O)c1cccc2c1-c1ccccc1/C2=N\NC(N)=O,inactive
7,COc1cccc(CNCc2ccc(OC)c3ccccc23)c1OC,inactive
8,Cc1ccc(C(=O)Nc2sc3c(c2C(=O)O)CCCCC3)o1,0.232 µM (active)
9,O=C(C[n+]1cccc2ccccc21)c1ccc(NC(=O)c2ccccc2)cc1,inactive
10,COC(=O)Cc1ccc(NC(=S)NCCSc2ccc(Cl)cc2)cc1,inactive
11,O=C(O)c1ccc(/C=C/c2nc3ccccc3c(=O)[nH]2)cc1,inactive
12,COc1ccc(-n2c(C)cc(=O)[nH]c2=O)cc1,inactive
13,CNC(=O)Cc1csc2ccc(C)cc12,inactive
14,COc1ccc2nc(NCCCNC(=O)c3cc(OC)c(OC)c(OC)c3)c(C#N)cc2c1,inactive
15,CCOC(=O)C1CCN(C(=O)c2cc3cc(Cl)ccc3[nH]2)CC1,inactive
16,Fc1ccc(C2=NOC(c3nnc(-c4ccccc4)o3)C2)cc1 (stereo not given),inactive
17,Clc1cccc(Cl)c1CSc1nnc(-c2ccncc2)s1,41.2 µM (active)
18,CCn1nc(C)c(/C=N/NC(=O)Cn2cncn2)c1C,inactive

row,Compound,Potency
1,CC(=O)Nc1ccc(NC(=O)CSc2nnnn2-c2ccc(F)cc2)cc1,inactive
2,CCOc1cc(/C=C/c2nc3ccccc3c(=O)[nH]2)ccc1O,inactive
3,O=C(NC12CC3CC(CC(C3)C1)C2)c1cccc(OC(F)F)c1,inactive
4,COc1ccc(-c2nn(C)c(=O)[nH]2)cc1,inactive
5,COc1ccc(C2NC(=S)NC3=C2N2CCC3CC2)cc1 (stereo not given),1.16 µM (active)
6,O=C(C(c1ccccc1)c1ccccc1)N1CC[C@@]2(O)CCCC[C@H]2C1,inactive
7,CC12CCC(C(=O)NNc3ccc([N+](=O)[O-])cc3)(OC1=O)C2(C)C (stereo not given),inactive
8,COc1ccc(-c2cc(C(F)(F)F)c(C#N)c(SCC(=O)O)n2)cc1OC,inactive
9,CS(=O)(=O)c1ccc(-c2csc(-c3cccnc3)n2)cc1,inactive
10,COc1ccc(CNC(=O)COc2cccnc2[N+](=O)[O-])cc1OC,inactive
11,CNC(=O)c1ccc(-c2sc3nc(N4CCOCC4)c4c(c3c2N)CC(C)(C)OC4)o1,29.2 µM (active)
12,CCn1c2ccccc2c2c3ncc4cccn4c3ccc21,36.8 µM (active)
13,COc1ccccc1S(=O)(=O)Nc1ccc(-c2nnc3n2CCCCC3)cc1,inactive
14,COc1ccc(C(=O)CSc2nc3ncccc3[nH]2)cc1OC,inactive
15,O=C(O)c1nccnc1C(=O)Nc1ccccc1-c1ccccc1,inactive
16,CCc1oc(C(=O)OC)cc1CSC(=N)N,inactive
17,CCOc1cccc(C(=O)Nc2ccccc2N2CCN(C(=O)C(C)C)CC2)c1,inactive

# — PubChem BioAssay AID493201 (National Center for Advancing Translational Sciences (NCATS), 2011)
